Compound activity as filed in PubChem BioAssay.
CYP2C9 act – CYP2C9 (human) activation; P11712; activation factor at 5 µM; recombinant CYP2C9, luciferin-H conversion, luminescence; stronger effect = higher value; factor 1 = untreated enzyme, 0 = blocked; hit rate 1.4% among 96,000;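 active = activation factor of 2 or more for CYP2C9 at a 5 µM dose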;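 also: 0 = sulfaphenazole-blocked wells and 1 = vehicle-only wells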
Target sequence (P11712 whole entry, looked up): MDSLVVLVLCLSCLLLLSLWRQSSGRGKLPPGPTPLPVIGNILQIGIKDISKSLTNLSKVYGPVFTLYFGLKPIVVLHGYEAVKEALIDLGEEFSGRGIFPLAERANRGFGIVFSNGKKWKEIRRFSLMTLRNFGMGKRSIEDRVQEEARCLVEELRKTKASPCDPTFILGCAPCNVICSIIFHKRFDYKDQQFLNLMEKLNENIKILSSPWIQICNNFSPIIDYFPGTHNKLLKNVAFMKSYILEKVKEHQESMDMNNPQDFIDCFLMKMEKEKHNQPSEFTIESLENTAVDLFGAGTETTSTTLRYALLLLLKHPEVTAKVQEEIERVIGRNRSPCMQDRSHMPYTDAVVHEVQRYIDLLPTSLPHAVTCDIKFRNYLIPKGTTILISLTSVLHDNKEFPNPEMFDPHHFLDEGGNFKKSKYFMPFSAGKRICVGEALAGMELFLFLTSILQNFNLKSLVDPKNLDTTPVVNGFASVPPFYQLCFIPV
CYP2C19 inh – blocks human cytochrome P450 2C19; hit rate 21% among 96,000; inhibition, % at 5 µM; AID 778; CYP2C19 Supersomes, luciferin-H EGE luminescence, 30 min; P33261;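 active = CYP2C19 inhibition above a set limit at 5 µM in the primary screen, cut at about 50% in these data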;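 also: plate controls were negative control wells for no effect and 2.5 mM tranylcypromine positive control for full effect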
CYP2C19 activ – cytochrome P450 2C19 (human) activation. recombinant CYP2C19, luciferin-H EGE luminescence; stronger effect = higher value; 0 = fully inhibited enzyme, 1 = untreated enzyme. activation factor at 5 µM. 96,000 tested, under 10 active;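 active = activation factor of at least 2 at 5 µM in the primary screen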;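 also: 0 = wells with 2.5 mM tranylcypromine and 1 = vehicle-only wells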
PTK2B oligo ant – blocks oligomerization of human Pyk2 in cells | Q14289 | Q293 cells, Pyk2 FERM NanoBiT luminescence; stronger effect = lower value | z-score (the deposit names both 25 µM and 10 µM) | hit rate 0.83% among 99,000 | AID 1347419;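 active = Z-score of -3 or lower, scaled per plate to the spread of control and sample wells; inactive = z-score above -3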;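 also: negative z-score means lost luminescence so less FERM oligomerization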
CYP2C9 inh – human CYP2C9 inhibition; P11712; CYP2C9 Supersomes, luciferin-H conversion, luminescence; inhibition, % at 5 µM; hit rate 20% among 96,000; AID 777;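 active = blocking of liver enzyme CYP2C9 beyond about 50% at 5 µM, limit read from the data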
Cav3 T inh – human Cav3.2 channel inhibition, primary screen | hit rate 4% among 100,000 | Cav3.2-expressing cells, Fluo-4 calcium fluorescence FDSS; stronger effect = lower value | B-score at 10 µM;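 active = single-dose well whose peak fluorescence ratio is a statistical outlier from its plate by either plate-standardised score or position-corrected B-score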
* marks the source's active call; other numbers are inactive results; nt = no result shown. Most compounds without a hit are left out; they make up all but 27% or so of the library.

SMILES	CYP2C9 act	CYP2C19 inh	CYP2C19 activ	PTK2B oligo ant	CYP2C9 inh	Cav3 T inh
CCn1cnc2cc(NCc3cccc(OC)c3O)ccc21	1	37	0.6	-0.9	3	-0.0071
Cc1ccc(C(=O)NCC(=O)N2CCN(c3ncccn3)CC2)s1	0.3	42	0.6	0.41	72*	-0.0067
COc1ccc(Nc2nnc(SCC(=O)c3cc(C)n(CC4CCCO4)c3C)s2)cc1 (stereo not drawn)	0.4	72*	0.3	0.03	59*	-4.3
Cc1c(Cc2c(Cl)cccc2Cl)c(=O)ccn1C(C)c1ccccc1 (stereo not drawn)	0.6	90*	0.1	-1.1	45	-4.1
O=C1CC(N2CCN(c3cccc(C(F)(F)F)c3)CC2)C(=O)N1c1ccc(F)cc1 (stereo not drawn)	0.8	11	0.9	0.98	20	-0.56
Cc1ccccc1S(=O)(=O)Cc1ccc(C(=O)N2CCN(c3ncccn3)CC2)o1	0.2	92*	0.1	-0.2	84*	0.93
Cc1cc(Br)ccc1NC(=O)CNC(=O)CN(C)Cc1nc2ccccc2c(=O)[nH]1	0.4	68*	0.3	0.17	63*	-0.094
CC(C)OC(=O)CSc1nnc(Cc2ccccc2)n1Cc1ccco1	0.5	71*	0.3	0.58	50	0.11
C=CCOC(=O)C1=C(C)NC(=O)NC1c1cn(-c2ccccc2)nc1-c1cccs1 (stereo not drawn)	0.2	68*	0.3	-2.6	79*	-2.8
S=c1[nH]nc(COc2ccccc2)n1/N=C/C(Cl)=C/c1ccccc1	0.6	14	0.9	0.72	39	-2.8
CS(=O)(=O)Nc1ccc(C(=O)N2CCCCC2)cc1	1.1	-17	1.2	-0.87	-6	1.5
COc1cccc(NC(=O)CCN2CCN(c3ccccc3F)CC2)c1	0.7	38	0.6	0.4	33	-0.96
CCCC1CCC(=C(C#N)C(N)=O)CC1 (stereo not drawn)	nt	nt	nt	0.53	nt	nt
CC(=O)Nc1ccc(NC(=O)CSC2=NCCS2)cc1	0.2	55*	0.4	0.79	81*	0.78
COc1nc(-c2ccc(C)cc2)ccc1-c1noc(-c2cccnc2)n1	0.6	27	0.7	0.45	42	nt
CC1=Nn2c(nnc2-c2ccccc2Cl)SC1	0.9	45	0.5	0.8	11	0.14
Cc1ccc(S(=O)(=O)N=C2SCCCS2)cc1	2*	37	0.6	-0.01	-104	0.031
O=C(CSCc1ccc(Br)cc1)Nc1ccc(S(=O)(=O)N2CCOCC2)cc1	0.5	15	0.8	-0.85	45	-2.9
CCOC(=O)C1CCCN(C(=O)c2cc3c(=O)n(C)c4ccccc4c3n2C)C1 (stereo not drawn)	1.2	3	1	nt	-19	3.1*
COc1ccc(N2CC(=O)N(c3ccc(OC)c(OC)c3)CC2=O)cc1OC	1.1	-2	1	0.15	-7	0.22
CCOC(=O)N1CCN(CC(=O)Nc2cc3c(cc2C(C)=O)OCO3)CC1	0.2	15	0.8	nt	80*	-2.7
Cc1nc(SCC(=O)Nc2ccc3c(c2)OCCO3)c2oc3ccccc3c2n1	0.3	96*	0	-2.4	73*	-0.48
COC(=O)C1=C(C)N=C2SCCC(=O)N2C1/C=C/c1ccccc1 (stereo not drawn)	0.7	35	0.7	0.2	28	-1.5
N#CC1=C(N)Oc2cc(N)ccc2C1C1CC=CCC1 (stereo not drawn)	0.2	89*	0.1	0	76*	-0.98
CCOC(=O)c1c(NC(C)=O)no[n+]1[O-]	nt	nt	nt	1	nt	-1.3
SMILES	CYP2C9 act	CYP2C19 inh	CYP2C19 activ	PTK2B oligo ant	CYP2C9 inh	Cav3 T inh
CC(=O)c1ccc(N(C(=O)Cc2c[nH]c3ccccc23)C(C(=O)NC2CCCCC2)c2cccs2)cc1 (stereo not drawn)	0.4	65*	0.4	-1.7	58*	nt
Cc1ccsc1C(C(=O)NC1CCCCC1)N(C(=O)c1csnn1)C1CC1 (stereo not drawn)	0.9	64*	0.4	-0.23	12	0.25
O=C1CC(c2ccc3c(c2)OCO3)Sc2nc3ccccc3n21 (stereo not drawn)	0.4	60*	0.4	0.6	64*	-1.9
CC(C)(C)CC(=O)NC(=S)N1CCCCCC1	1	14	0.9	1.6	0	1.6
COCCNC(C)C(=O)Nc1ccc(Br)cc1 (stereo not drawn)	1	17	0.8	-0.84	0	0.013
O=C(Cn1nnc(-c2cccc(C(F)(F)F)c2)n1)N1CCOCC1	3.3*	-1	1	0.2	-230	0.41
CCCCCCCCc1nnc(NC(=O)c2ccco2)s1	0.6	28	0.7	0.18	43	-2.3
CCOC(=O)C1CCN(C(=O)COc2ccc(S(=O)(=O)NC(C)(C)C)cc2)CC1	0.8	2	1	0.89	19	0.29
O=C(CSc1ccc(F)cc1)N1CCC(c2nc3ccccc3s2)CC1	0.7	24	0.8	-0.79	33	nt
CC(C(=O)Nc1ccccc1-c1ccccc1)N1CCCCC1 (stereo not drawn)	1	22	0.8	0.07	4	0.42
CCCCN(C)CCCNC(=O)c1ccc(N2CCCC2=O)cc1	1	-5	1	0.07	-5	-2.8
COC(=O)CCn1nnc(-c2ccc(C(C)C)cc2)n1	1.1	4	1	1.7	-13	-5.4*
COCc1[nH]nc2c1C(c1ccc(OC)c(OC)c1)C(C#N)=C(N)O2 (stereo not drawn)	1.1	-1	1	0.78	-6	-0.12
Cc1cc2ncn(CC(O)COC3CCCCC3)c2cc1C (stereo not drawn)	0.1	64*	0.4	1.9	86*	-0.49
CCOC(=O)c1sc(C)c(C(=O)NC2CCCCC2)c1N	2.3*	7	0.9	1.7	-132	-0.22
CCOC(=O)c1sc(NC(=O)C2CC2)nc1C	0.4	63*	0.4	nt	61*	0.92
CCOC(=O)c1[nH]c2ccc(OC)cc2c1NC(=O)c1cccc(OC)c1	0.6	52*	0.5	-1.3	37	-0.9
CCOc1ccccc1N(CC(=O)Nc1ccc(S(=O)(=O)N2CCOCC2)cc1)S(=O)(=O)c1ccccc1	1	-2	1	-1.2	-2	0.3
CS(=O)(=O)N(CC(=O)N/N=C/c1cc2c(cc1Br)OCO2)c1ccccc1Br	0.5	43	0.6	-2.9	46	nt
COCCNC(=O)CN(C(=O)Cn1nnc2ccccc21)c1ccc(F)c(Cl)c1	1.1	56*	0.4	0.74	-5	0.96
CC(=O)C1=C(C)NC(=O)NC1c1ccc(OC2CCCC2)cc1 (stereo not drawn)	1.1	32	0.7	1.7	-8	2.6
Cc1ccc(C(=O)Cn2nnc(-c3ccccc3-n3cnnn3)n2)cc1	1.7	24	0.8	0.13	-68	0.96
O=C1CC(N2CCN(c3nc4ccccc4s3)CC2)C(=O)N1Cc1cccs1 (stereo not drawn)	0.3	48	0.5	-1.6	69*	-1.2
CCOC(=O)/C(C#N)=C1/C=CN(c2ccc(C)cc2)C=N1	0.7	-1	1	0.43	33	2.1
COc1cccc(/C=N\n2c(C)nnc2C)c1OC	1.1	-18	1.2	-1.3	-8	0.063
COc1ccc(-c2noc(CN(C(=O)c3ccc(OC(C)=O)cc3)C(C)C)n2)cc1OC	0.5	32	0.7	-0.5	47	nt
